Measured values reported in PubChem BioAssay AID720597 (Broad Institute, 2013).
Entries with a potency or affinity are not part of this list. The source made the active and inactive calls.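 Rule for the calls: active = fitted half-maximal dose no more than twice the top valid tested dose, for compounds that lower signal; inconclusive = fit invalid, or curve flat with activity between -70 and -30; inactive = potency past limit, curve flat within ±30, or signal increasing.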

What follows are compounds tested against NAD-dependent protein deacylase sirtuin-5, mitochondrial (Homo sapiens) (UniProt Q9NXA8) (assay: SIRT5 deacylase inhibitors, dose response, biochemical, fluorescence imaging, cherry-pick, set 6 (AID 720597;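 note: lower AMC signal can also come from blocking the trypsin step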)). Settings: Purified SirT5, succinyl-peptide-AMC/trypsin fluorescence; series mostly up to 15 µM.
NAD-dependent protein deacylase sirtuin-5, mitochondrial (Homo sapiens), sequence (Q9NXA8 whole entry, looked up): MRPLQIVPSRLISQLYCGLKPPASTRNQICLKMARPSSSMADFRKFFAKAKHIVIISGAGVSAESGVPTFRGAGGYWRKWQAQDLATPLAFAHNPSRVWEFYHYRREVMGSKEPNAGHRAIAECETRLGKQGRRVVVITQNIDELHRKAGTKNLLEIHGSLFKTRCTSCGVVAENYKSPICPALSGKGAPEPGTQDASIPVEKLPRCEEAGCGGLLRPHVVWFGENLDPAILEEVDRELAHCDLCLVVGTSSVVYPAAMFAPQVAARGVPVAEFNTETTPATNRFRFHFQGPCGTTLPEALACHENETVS

outcome, inactive:
COCC#Cc1cnc2c(c1)C(=O)N([C@@H](C)CO)C[C@@H](C)[C@@H](CN(C)C(=O)c1ccc(F)cc1)O2
C[C@H](CO)N1C[C@H](C)[C@@H](CN(C)C(=O)NC2CCCCC2)Oc2cc(C#Cc3ccc(F)cc3)ccc2S1(=O)=O
C[C@@H]1CN([C@H](C)CO)C(=O)c2cc(NS(=O)(=O)c3ccc(Cl)cc3)ccc2O[C@@H](C)CCCCO[C@H]1CN(C)C(=O)Nc1ccc(C(F)(F)F)cc1
C[C@H]1CN([C@@H](C)CO)S(=O)(=O)c2ccc(C3=CCCCC3)cc2O[C@@H]1CN(C)S(=O)(=O)c1ccc(F)cc1
Cc1ccc(-c2ccc3c(c2)O[C@@H](CN(C)Cc2ccccc2)[C@@H](C)CN([C@@H](C)CO)S3(=O)=O)cc1
Cc1ccc(S(=O)(=O)N(C)C[C@H]2OCCCC[C@@H](C)Oc3ccc(NS(=O)(=O)c4ccccc4)cc3C(=O)N([C@@H](C)CO)C[C@@H]2C)cc1
COc1ccccc1-c1ccc2c(c1)O[C@H](CN(C)S(=O)(=O)c1ccc(F)cc1)[C@@H](C)CN([C@@H](C)CO)S2(=O)=O
O=C(C1CCOCC1)N1CC2(C1)[C@@H](c1ccccc1)[C@@H](CO)N2CCC(F)(F)F
O=C(NCC1CCCCC1)[C@H]1[C@H](CO)[C@H]2Cn3c(cccc3=O)[C@@H]1N2CCc1ccccc1
C[C@H](CO)N1C[C@H](C)[C@@H](CN(C)C(=O)c2ccc3c(c2)OCO3)Oc2cc(/C=C/c3ccccc3)ccc2S1(=O)=O
C[C@@H]1CN([C@H](C)CO)S(=O)(=O)c2ccc(C#Cc3cccc(F)c3)cc2O[C@H]1CN(C)S(=O)(=O)c1ccccc1F
CCCC#Cc1ccc2c(c1)O[C@H](CN(C)C(=O)Nc1ccccc1F)[C@@H](C)CN([C@H](C)CO)S2(=O)=O
CCN(C[C@H]1[C@@H](c2ccc(-c3ccccc3F)cc2)[C@@H](CO)N1C(C)=O)C(C)=O
O=C(CN1CCOCC1)NCC[C@@H]1CC[C@H](NC(=O)Nc2ccc(F)cc2)[C@H](CO)O1
CO[C@H]1CN(C)C(=O)c2cc(NC(=O)NC(C)C)ccc2OC[C@@H](C)N(C(=O)CC2CC2)C[C@@H]1C
COc1cccc(CN2[C@H](CO)[C@@H](c3ccccc3)C23CN(C(=O)C2CCC2)C3)c1
C[C@@H]1CN([C@H](C)CO)C(=O)c2c(c3ccccc3n2C)-c2ccccc2CO[C@H]1CN(C)S(=O)(=O)c1ccc([N+](=O)[O-])cc1
C[C@H]1CN([C@@H](C)CO)S(=O)(=O)c2ccc(/C=C/c3ccccc3)cc2O[C@H]1CN(C)Cc1ccccc1
O=C(C[C@@H]1C[C@H]2c3cc(NC(=O)C4CCC4)ccc3O[C@H]2[C@H](CO)O1)NCc1ccc(-c2ccccc2)cc1
O=C(C[C@H]1CC[C@H]2[C@@H](COC[C@@H](O)CN2S(=O)(=O)c2ccccc2)O1)Nc1ccc(-c2ccccc2)cc1
COc1ccc(NC(=O)N(C)C[C@H]2Oc3ccc(NS(=O)(=O)c4ccc(F)cc4)cc3C(=O)N([C@@H](C)CO)C[C@@H]2C)cc1
C[C@@H]1CN([C@@H](C)CO)C(=O)Cc2cc(NC(=O)Nc3ccc4c(c3)OCO4)ccc2O[C@@H]1CN(C)CC1CCCCC1
C[C@@H]1CN([C@@H](C)CO)C(=O)c2cc(-c3cccc(F)c3)cnc2O[C@@H]1CN(C)Cc1ccncc1
C[C@@H]1CCCCO[C@H](CN(C)C(=O)Nc2ccc(C(F)(F)F)cc2)[C@H](C)CN([C@@H](C)CO)C(=O)c2cc(NS(=O)(=O)c3ccc(Cl)cc3)ccc2O1
CN(C)C(=O)c1cccc(-c2ccc([C@@H]3[C@H]4CN(S(C)(=O)=O)CCCCN4[C@H]3CO)cc2)c1
C[C@H]1CN([C@@H](C)CO)S(=O)(=O)c2ccc(C#CC3CC3)cc2O[C@H]1CN(C)C(=O)c1ccccn1
C[C@@H]1CN([C@H](C)CO)C(=O)c2cc(NS(=O)(=O)c3ccc(Cl)cc3)ccc2O[C@@H]1CN(C)Cc1ccc(-c2ccccc2)cc1
C[C@H]1CN([C@@H](C)CO)C(=O)c2c(c3ccccc3n2C)-c2ccccc2CO[C@H]1CN(C)S(=O)(=O)c1ccc(F)cc1
COCC(=O)N1[C@H](C#N)[C@H](c2ccccc2-c2cccc(F)c2)[C@H]1CO
C[C@H]1CN([C@@H](C)CO)S(=O)(=O)c2ccc(C#CC3CC3)cc2O[C@@H]1CN(C)Cc1ccccc1F
C[C@H]1CN([C@@H](C)CO)S(=O)(=O)c2ccc(C#CC(C)(C)O)cc2O[C@@H]1CN(C)Cc1ccc(-c2ccccc2)cc1
O=C(O)[C@@H]1[C@@H](CO)[C@@H]2Cn3c(ccc(-c4ccccc4F)c3=O)[C@@H]2N1Cc1ccccc1
O=C(NCC[C@H]1CC[C@@H](NC(=O)C2CC2)[C@H](CO)O1)c1cc(Cl)cc(Cl)c1
C[C@H]1CCCCO[C@@H](CN(C)Cc2ccc(C(F)(F)F)cc2)[C@@H](C)CN([C@@H](C)CO)C(=O)c2cc(NS(=O)(=O)c3ccc(F)cc3)ccc2O1
CC(=O)NC[C@@H]1[C@@H](c2ccc(-c3ccccc3F)cc2)[C@@H](CO)N1CCC(F)(F)F
OC[C@H]1[C@@H](c2ccc(-c3cccc(F)c3)cc2)[C@H]2CN(CCC(F)(F)F)CCCCN21
COc1ccc(S(=O)(=O)Nc2ccc3c(c2)C(=O)N([C@@H](C)CO)C[C@@H](C)[C@@H](CN(C)S(=O)(=O)c2cccs2)OCCCC[C@H](C)O3)cc1
C[C@@H]1CN([C@@H](C)CO)S(=O)(=O)c2ccc(C#C[C@@H](C)O)cc2O[C@H]1CN(C)Cc1ccc(-c2ccccc2)cc1
C[C@@H]1CN([C@H](C)CO)C(=O)c2cc(-c3cccc(F)c3)cnc2O[C@@H]1CN(C)C
CC(C)C#Cc1cnc2c(c1)C(=O)N([C@H](C)CO)C[C@H](C)[C@@H](CN(C)C(=O)CN1CCOCC1)O2
